Test results reported in PubChem BioAssay AID720650 (Broad Institute, 2013).
Values without a mark were called inactive. Calls of active or inactive are those of the source. No rule for the calls is given here.

experiment: Biochemical counterscreen for C difficile toxins, absence of UDPG, inhibitor dose response (AID 720650); details: series mostly up to 19.5 µM

SMILES	AC50
COCC#Cc1ccc2c(c1)O[C@@H](CN(C)C(=O)CC1CC1)[C@H](C)CN([C@@H](C)CO)S2(=O)=O	inactive
O=c1ccc2cc(O)c(O)cc2o1	inactive
N#C/C(=C\c1ccc(N2CCOCC2)o1)C(=O)Nc1ccc(O)cc1	inactive
CC(C)Cc1[nH]c(=O)c(C#N)c2c1CCC2	inactive
Oc1ccc(/C=N/N2CCN(Cc3ccccc3)CC2)cc1	> 39 µM
O=c1c(OC2OC(CO)C(O)C(O)C2O)c(-c2ccc(O)c(O)c2)oc2cc(O)cc(O)c12 (centres undefined)	inactive
CC1(C)CC(=O)C(C=Nc2ccc(O)cc2)=C(O)C1	5.68 µM (active)
O=C(COc1ncnc2ccccc12)NCCc1ccc(F)cc1	inactive
c1ccc(Cc2nnc3n2N=C(c2ccccc2)CS3)cc1	inactive
COc1ccccc1-n1c(SCC(=O)O)nc2c(sc(=S)n2-c2ccc(Cl)c(C)c2)c1=O	> 39 µM
N#Cc1ccc(C(=O)N/N=C/c2cn(CC(=O)O)c3ccccc23)c(F)c1	inactive
O=C(c1ccc(N2CCOCC2)c([N+](=O)[O-])c1)N1CCN(c2ccccc2F)CC1	> 39 µM
COc1cccc2sc(NNC(=O)C3COc4ccccc4O3)nc12 (centres undefined)	0.972 µM (active)
CC(C)(C)N1[C@@H](CC(=O)O)c2cc(C(F)(F)F)ccc2S1(=O)=O	inactive
CCCCc1[nH]c(=O)c(C#N)c2c1CCCC2	inactive
CC(=O)Nc1ccccc1O	18.4 µM (active)
CN(C)CCNc1cccc2sc3ccc(O)cc3c(=O)c12	4.36 µM (active)
CN(c1ccccc1)S(=O)(=O)c1cccc(C(=O)NCCc2ccc(O)c(O)c2)c1	inactive
Cc1cccc(/C=C/c2onc(C)c2S(=O)(=O)N2CCC(C(=O)N3CCCCC3)CC2)c1	inactive
O=[N+]([O-])c1ccc(/C=C/c2ccc3ccccc3n2)cc1	inactive

SMILES	AC50
COC(=O)C1=C(c2ccc(F)cc2OCc2ccccc2)C[C@@H]2CC[C@H]1N2C(=O)N1CCCC1	inactive
COc1ccccc1Oc1cn[nH]c1-c1ccc(O)cc1O	11.6 µM (active)
Cc1[nH]c(-c2ccc(F)cc2)cc1C(=O)N1CCN(c2ccccc2)CC1	inactive
O=C(O)c1ccc(-n2nnc3ccccc32)c([N+](=O)[O-])c1	inactive
CCOC(=O)Nc1ccc(OC(=O)Oc2ccc(NC(=O)OCC)cc2)cc1	> 39 µM
Cc1ccc(C(=O)Nc2ccc(O)cc2C(=O)O)cc1C	> 39 µM
CC(=O)C(Sc1nccc(-c2cccs2)n1)C(C)=O	9.69 µM (active)
CN1C(=O)CSc2ccc(NC(=O)N3CCc4ccccc43)cc21	20.2 µM (active)
O=C(NN=Cc1cc(Br)c(O)c(Br)c1)c1ccccc1NS(=O)(=O)c1cccs1	inactive
CN1c2ccc(-c3ccccc3)cc2[C@H]2[C@H](CCN2C(=O)CN2CCOCC2)[C@H]1CO	7.83 µM (active)
CCN1CCN(C(=O)C2=CC(c3ccc(OC)cc3)=NS(=O)(=O)N2C)CC1	inactive
O=c1c2ccc(Cl)cc2[nH]c(=S)n1-c1cccnc1	inactive
CC(=O)c1ccc(NC(=O)CNCC(c2ccccc2)N(C)C)cc1 (centres undefined)	inactive
C[C@H](NC(=O)c1cc2c(cn1)[nH]c1ccccc12)C(=O)O	inactive
CCC(=O)N1CC[C@@H]2[C@H]1c1cc(-c3ccccc3)ccc1N(C)[C@H]2CO	4.44 µM (active)
CC(Sc1nc2ccccc2n1C)C(=O)Nc1ccc(N2CCOCC2)cc1 (centres undefined)	inactive
O=C(O)c1ccccc1C(=O)c1ccc2c(c1)N(Cc1cccc(F)c1)C(=O)CO2	19 µM (active)
COc1cc2[nH]c(=S)n(Cc3cccs3)c(=O)c2cc1OC	inactive
O=c1[nH]c(CN2CCOCC2)nc2cc(Cl)ccc12	inactive
